Shown are actives, neighbours in structure and some others; about 2.3% of the full set was active somewhere.
Pol kappa inh-1: qHTS for Inhibitors of Polymerase Kappa; DNA polymerase kappa (Homo sapiens), Q9UBT6; purified Pol kappa, fluorescent DNA synthesis assay, 10 min; Potency, µM (highest dose often 107 µM), actives largely listed as inhibitors; 400,000 tested, 0.53% active; AID 588579, 2011
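Readout: fluorescence, taken kinetically at 0 and 10 min. Conditions: 10 nM Pol kappa, 15 min RT compound preincubation, 50 nM substrate final. Controls: enzyme-free buffer wells.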
WRN helicase inh-1: qHTS for Inhibitors of WRN Helicase; Potency, µM (series often up to 114 µM), actives largely listed as inhibitors; WRN helicase unwinding, fluorescent forked duplex, kinetic; Bifunctional 3'-5' exonuclease/ATP-dependent helicase WRN (Homo sapiens), Q14191; 360,000 tested, 0.46% active; AID 651768, 2012; note: nearly all actives have a fitted effect of over 55% in size
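Kinetic fluorescence helicase assay: unwinding of a quenched forked DNA duplex (100 nM final) with 2 mM ATP final raises red fluorescence (525/598 nm). Compounds sat 15 min at room temperature with 20 nM WRN beforehand.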
Pol eta inh-1: qHTS for Inhibitors of Polymerase Eta; DNA polymerase eta (Homo sapiens), Q9Y253; recombinant Pol eta, fluorescent DNA replication assay; Potency, µM (highest dose often 114 µM), usual class: inhibitors; 390,000 tested, 1.2% active; AID 588591, 2011
Target sequence (Q9Y253 whole entry, looked up): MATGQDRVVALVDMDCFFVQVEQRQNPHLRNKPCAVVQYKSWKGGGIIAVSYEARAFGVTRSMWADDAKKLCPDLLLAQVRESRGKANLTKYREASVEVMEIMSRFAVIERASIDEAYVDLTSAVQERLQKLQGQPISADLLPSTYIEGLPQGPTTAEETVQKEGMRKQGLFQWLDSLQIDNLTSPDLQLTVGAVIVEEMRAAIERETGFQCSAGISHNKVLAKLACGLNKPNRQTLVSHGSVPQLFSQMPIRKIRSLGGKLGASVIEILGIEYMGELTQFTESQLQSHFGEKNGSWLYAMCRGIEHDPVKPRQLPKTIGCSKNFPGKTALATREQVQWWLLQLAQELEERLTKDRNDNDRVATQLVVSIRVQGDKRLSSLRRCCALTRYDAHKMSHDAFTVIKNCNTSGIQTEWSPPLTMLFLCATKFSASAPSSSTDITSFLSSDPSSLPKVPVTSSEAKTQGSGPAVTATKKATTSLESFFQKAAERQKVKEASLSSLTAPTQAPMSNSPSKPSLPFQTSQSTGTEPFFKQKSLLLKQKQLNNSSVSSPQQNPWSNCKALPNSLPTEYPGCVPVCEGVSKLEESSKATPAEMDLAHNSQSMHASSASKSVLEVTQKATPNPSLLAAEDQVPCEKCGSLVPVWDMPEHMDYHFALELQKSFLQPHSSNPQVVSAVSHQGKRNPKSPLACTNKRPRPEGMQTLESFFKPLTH
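Fluorescent replication assay: 50 nM final substrate added after a 15 min room-temperature compound preincubation with 10 nM enzyme. Signal taken at 0 min and again at 10 min.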
Pol iota inh: qHTS for Inhibitors of Polymerase Iota. Pol iota fluorescent replication assay, 10 min. 390,000 tested, 1% active. DNA polymerase iota (Homo sapiens), Q9UNA4. Potency, µM (top dose mostly 115 µM), most hits filed as inhibitors
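Fluorescent replication assay read twice, at 0 min and 10 min after adding 50 nM (final) substrate. Enzyme (10 nM) and compounds were first incubated 15 min at room temperature; enzyme-free buffer wells were negative controls.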
Pol beta inh: qHTS Assay for Inhibitors of DNA Polymerase Beta; P06746; Pol beta primer extension/strand displacement, fluorescence kinetic; Potency, µM (series often up to 114 µM), hits mostly inhibitors; 340,000 tested, 1.3% active
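Human Pol beta at 10 nM; strand-displacement substrate 50 nM final. Compound exposure 15 min at room temperature before start, reaction 10 min at room temperature.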
Pol iota confirm: qHTS for Inhibitors of Polymerase Iota: Confirmatory Assay for Cherry-picked Compounds; AID 720496, 2013; Pol iota primer extension, TAMRA/BHQ fluorescence; 1,500 tested, 77% active; shares compounds with Pol kappa inh-1; Potency, µM, most hits filed as inhibitors
Pol kappa inh-2: qHTS for Inhibitors of Polymerase Kappa: Confirmatory Assay for Cherry-picked Compounds; shares compounds with Pol eta inh-1; purified Pol-kappa, fluorescent strand-displacement substrate; Potency, µM, most hits filed as inhibitors; 920 tested, 76% active; AID 720501, 2013
Pol eta inh-2: qHTS for Inhibitors of Polymerase Eta: Confirmatory Assay for Cherry-picked Compounds | shares compounds with Pol eta inh-1 | Pol eta primer extension, TAMRA/BHQ fluorescence, 10 min | Potency, µM, most hits filed as inhibitors | 2,600 tested, 64% active | AID 720502, 2013
WRN helicase inh-2: qHTS for Inhibitors of WRN Helicase: Confirmatory Assay for Cherry-picked Compounds. Potency, µM (doses to about 57.1 µM), usual class: inhibitors. shares compounds with WRN helicase inh-1. WRN helicase DNA unwinding, fluorescence kinetic. 610 tested, 63% active; note: nearly all actives have a fitted effect of over 65% in size
TO DNA binding: qHTS for Inhibitors of WRN Helicase: Thiazole Orange DNA Binding Counterscreen. shares compounds with WRN helicase inh-1. thiazole orange DNA binding displacement, fluorescence. Potency, µM (titrated, usually from 57.1 µM), most hits filed as inhibitors. 610 tested, 10% active. AID 720499, 2013;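 note: drop in dye fluorescence marks compound binding to DNA; nearly all actives have a fitted effect of over 60% in size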
BLM counter: qHTS for Inhibitors of WRN Helicase: BLM Helicase Counterscreen for WRN Inhibitors. Recombinant BLM helicase DNA unwinding, red fluorescence. AID 720503, 2013. shares compounds with WRN helicase inh-1. 610 tested, 60% active. Potency, µM (series often up to 57.1 µM), most hits filed as inhibitors; note: nearly all actives have a fitted effect of over 60% in size
Numbers stand for hits. Calls come from the whole dose curve; as a rule, active = well fitted curve in the direction sought with a large enough effect; inconclusive = small, poorly fitted or top-dose-only effect, or another doubt; inactive = no such curve, though single readings can be large; an effect the other way counts as inactive or inconclusive.

For CCc1ccc(S(=O)(=O)c2nnn(-c3cccc(C)c3)c2N)cc1 the results were Pol kappa inh-1 inactive, Pol eta inh-1 inactive, Pol iota inh inactive and Pol beta inh inactive.
`O=C(Nc1ccc2oc(-c3ccncc3)nc2c1)c1ccc([N+](=O)[O-])o1` gave Pol kappa inh-1 inactive, WRN helicase inh-1 inactive, Pol eta inh-1 inconclusive, Pol iota inh inconclusive and Pol beta inh inconclusive.
For Cc1ccc(NC(=O)CN2C(=O)N/C(=C\c3cccn3-c3ccc(C(=O)NS(C)(=O)=O)cc3)C2=O)cc1 the results were Pol eta inh-2 inconclusive.
`Cc1ccc(C)c(NC(=O)CSc2ncc3c(n2)-c2ccc(Cl)cc2N(C)S3(=O)=O)c1` gave Pol kappa inh-1 inactive, Pol eta inh-1 inactive, Pol iota inh inactive and Pol beta inh inactive.
`Cc1ccc(OCCC(=O)O)cc1` gave Pol kappa inh-1 inconclusive, WRN helicase inh-1 inactive, Pol eta inh-1 56µM, Pol iota inh inconclusive, Pol beta inh inactive and Pol eta inh-2 inconclusive.
`CSc1ccc(/C=N/Nc2cccc(C(=O)O)c2)cc1` gave Pol kappa inh-1 7.9µM, WRN helicase inh-1 11µM, Pol eta inh-1 1.1µM, Pol iota inh 2.2µM, Pol beta inh 2µM, Pol iota confirm 2.7, Pol eta inh-2 2.1, WRN helicase inh-2 4.8µM, TO DNA binding inconclusive and BLM counter 3µM.
For O=C1C=C(c2c(O)ccc3ccccc23)c2ccccc2C1=O the results were Pol kappa inh-1 inactive, WRN helicase inh-1 20µM, Pol eta inh-1 20µM, Pol iota inh 3.55µM, Pol iota confirm 84.4, WRN helicase inh-2 inactive, TO DNA binding inconclusive and BLM counter inconclusive.
COc1cc2c(-c3ccc(O)cc3)nc3c(c(C)nn3-c3ccccc3)c2cc1OC was read as Pol kappa inh-1 inactive, WRN helicase inh-1 inconclusive, Pol eta inh-1 inconclusive, Pol iota inh inconclusive, Pol beta inh inconclusive, Pol iota confirm 23.8 and Pol eta inh-2 67.5.
`O=C(O)/C=C/c1ccc(S(=O)(=O)Nc2ccc(OCc3ccccc3)cc2)cc1` gave Pol kappa inh-1 inactive, WRN helicase inh-1 inactive, Pol eta inh-1 inactive, Pol iota inh inactive and Pol beta inh inconclusive.
